RECQ1 inh: RECQ1 (human) helicase inhibition; P46063; RECQ1 DNA unwinding, red fluorescence kinetic read; Potency, µM (doses to about 57.3 µM), for the others: at the highest dose activity, negative = inhibition, hits mostly inhibitors; 240,000 compounds, 0.54% hits; AID 2549;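 note: plate controls were vehicle for no effect and no enzyme for full effect; nearly all actives have a fitted effect of over 30% in size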
Target sequence (P46063 whole entry, looked up): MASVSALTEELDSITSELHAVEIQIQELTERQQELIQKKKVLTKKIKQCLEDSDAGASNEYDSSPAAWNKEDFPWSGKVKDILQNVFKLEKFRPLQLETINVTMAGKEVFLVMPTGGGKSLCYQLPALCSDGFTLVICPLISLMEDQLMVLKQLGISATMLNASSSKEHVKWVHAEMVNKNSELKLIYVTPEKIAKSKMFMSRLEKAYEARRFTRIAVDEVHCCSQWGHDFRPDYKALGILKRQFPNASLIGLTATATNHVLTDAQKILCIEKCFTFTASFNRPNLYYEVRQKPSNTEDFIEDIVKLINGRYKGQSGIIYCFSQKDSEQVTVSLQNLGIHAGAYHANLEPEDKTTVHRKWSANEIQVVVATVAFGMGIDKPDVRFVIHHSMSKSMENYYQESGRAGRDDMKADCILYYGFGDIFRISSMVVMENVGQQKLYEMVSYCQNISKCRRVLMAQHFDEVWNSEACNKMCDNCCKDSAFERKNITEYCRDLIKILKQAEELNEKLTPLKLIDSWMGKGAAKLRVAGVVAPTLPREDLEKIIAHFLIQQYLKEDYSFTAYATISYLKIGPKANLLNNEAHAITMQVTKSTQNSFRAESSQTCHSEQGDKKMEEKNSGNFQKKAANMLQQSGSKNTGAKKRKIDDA
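50 nM RECQ1T1 preincubated 15 min with compound in Tris pH 8.0 buffer with MgCl2, DTT, Tween-20 and 2.5 ug/ml poly(dI-dC); started with 200 nM TAMRA/BHQ-2 forked duplex and 2 mM ATP. Unwinding read as fluorescence (525/598 nm), two reads 2 h apart.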
BLM helicase inh: Bloom syndrome helicase (human) inhibition | 350,000 compounds, 0.2% hits | Potency, µM (highest dose often 56.1 µM), without a hit: at the top dose activity change, negative = inhibition, actives largely listed as inhibitors | P54132 | recombinant BLM DNA unwinding, fluorescence dequenching;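 note: plate controls were vehicle for no effect and no enzyme for full effect; nearly all actives have a fitted effect of over 35% in size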
TRb-SRC2 inh: inhibitors of human thyroid hormone receptor beta-SRC2 interaction; P10828; TRbeta-SRC2 peptide binding, fluorescence polarization; receptor liganded with 1 µM T3; Potency, µM (titrated, usually from 106 µM), for the others: at the highest dose activity change, negative = inhibition, actives largely listed as inhibitors; 280,000 compounds, 0.065% hits; AID 1469;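 note: plate controls were bound peptide for no effect and peptide without receptor for full effect; nearly all actives have a fitted effect of over 50% in size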
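Decrease in fluorescence polarization of 20 nM Texas Red SRC2 coactivator peptide flagged inhibition of its binding to 0.6 uM TRb LBD; 1 uM T3 included, incubation 5 hr, ex 555/em 632 nm.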
APE1 inh: APE1 (human) endonuclease inhibition; P27695; recombinant APE1, TAMRA/BHQ-2 abasic DNA cleavage fluorescence; Potency, µM (series often up to 65.8 µM), without a hit: at the top dose activity change, negative = inhibition, usual class: inhibitors; 350,000 compounds, 0.35% hits; AID 2517;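 note: plate controls were vehicle for no effect and reference inhibitor for full effect; nearly all actives have a fitted effect of over 55% in size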
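0.75 nM APE1 + cpd, 15 min RT; start w/ 50 nM TAMRA/BHQ-2 THF-abasic dsDNA; kinetic fluor 525/598 nm ×3 reads @60 s; Δ(read3−read1); normalized to DMSO and NSC13755 control wells.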
RGS12 GoLoco inh: inhibitors of human Gai1-RGS12 GoLoco interaction (red fluorophore); P63096; Gai1:RGS12 GoLoco peptide FP, rhodamine, 10 min; Potency, µM (doses to about 61.6 µM), for the others: top-dose activity, negative = inhibition, hits mostly inhibitors; 230,000 compounds, 0.44% hits; AID 880; active = well fitted inhibition curve with a large enough effect, not every such curve was filed as active; inactive = no such curve, though single readings can be large or run the other way; note: nearly all actives have a fitted effect of over 30% in size
TexasRed fluor: alters Texas Red total fluorescence, flagging assay interference | TRb/SRC2 Texas Red total fluorescence interference | Potency, µM (highest dose often 106 µM), for the others: at the top dose fluorescence change, negative = quenching | 280,000 compounds, 0.29% hits; active = well fitted curve in either direction with a large enough effect; inconclusive = small, poorly fitted or top-dose-only effect
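Human TRb ligand-binding domain at 0.6 uM with 20 nM Texas Red SRC2 peptide in Tris buffer containing 1 uM T3 and 5% DMSO, incubated with compound 5 h at ambient temperature. Total fluorescence (555/632 nm) calculated as parallel + 2 × perpendicular.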
Starred values were filed as active, the others as inactive; ? = inconclusive; · = no result given; ! = a repeat was not active; [ ] = dose if it differs, or a comment. Only some compounds are listed: those with a hit (about 0.9% of all), similar ones and a draw of the others. Unless noted, calls come from the whole dose curve; as a rule, active = well fitted curve in the direction sought with a large enough effect; inconclusive = small, poorly fitted or top-dose-only effect, or another doubt; inactive = no such curve, though single readings can be large; an effect the other way counts as inactive or inconclusive. Unless noted, % is set by controls: 0 for no effect and ±100 for the full control effect; potency is the fitted concentration of half-maximal effect.

SMILES	RECQ1 inh	BLM helicase inh	TRb-SRC2 inh	APE1 inh	RGS12 GoLoco inh	TexasRed fluor
Cc1ccc2nc(-c3ccc(Cl)c(NC(=O)c4cccnc4)c3)oc2c1	·	0%	6%	·	·	3%
CCOc1ccc(CNS(=O)(=O)c2ccc(-c3coc(C)n3)cc2)cc1	·	1%	-11%	?	·	0.0071µM*[quencher]
CCOC(=O)c1ccc2c(c1)C1C=CCC1C(C(=O)O)N2 (stereo unspecified)	8.9µM*	28µM*	-3%	?	-3%	?
O=C1OC(c2cccs2)=N/C1=C/c1ccc(-c2cccc(C(=O)O)c2)o1	?	110%	1%	18µM*	23%	-5%
COc1ccc(F)c(Cn2cnc3c(cnn3C(C)(C)C)c2=O)c1Cl	·	·	·	-6%	·	·
CC1=NN(c2ccc(C(=O)O)c(N)c2)C(=O)C1	-24%	39%	9%	2µM*	-13%	?
Cc1ccccc1C(=O)NC1(C(F)(F)F)N=C(c2ccccc2)N(Cc2ccccc2)C1=O (stereo unspecified)	·	-6%	-3%	·	·	10µM*[quencher]
CCCCCCCCCCCC[N+](C)(C)[O-]	·	·	2%[201 µM]	·	·	-4%[201 µM]
CCCN(c1ccc(OCC)cc1)S(=O)(=O)c1ccc2c(c1)CCN2C(=O)CCC(=O)O	-8%	-2%	2%	-2%	-3%	1%
CCn1ccc(=N)cc1	4%	-7%	5%	-3%	-11%	1%
CN=c1scc(-c2ccccc2F)n1/N=C/c1ccc(O)c(O)c1O	7.9µM*	?	-4%	10µM*	42%	-23%
COc1ccc(/C=C2\C(=O)NC(=S)N2C(=O)c2ccc(C)cc2)cc1	17%	25µM*	29%	-2%	136%	-1%
CN1CCc2c(sc3c2C(=O)NC(c2ccccn2)N3)C1 (stereo unspecified)	?	2%	10µM*	?	28µM*	45µM*[fluorescent]
CCn1c(C)c2c([n+]1CC)CC(C)(C)CC2=O	-5%	-5%	-18%	-1%	11µM*	0%
COc1ccc(C(=O)CN2C(=O)N(c3cc(C)cc(C)c3)S(=O)(=O)c3ccccc32)cc1	·	-5%	4%	·	·	-7%
COc1cc(/C=C2/SC(=S)N(CC(=O)O)C2=O)ccc1OCC(=O)Nc1ccc(C)c(C)c1	·	?	·	4.7µM*	·	·
CC(=O)OC1CCC(C(C)(C)C)CC1 (stereo unspecified)	·	·	5%[201 µM]	·	·	-2%[201 µM]
O=C(N[C@@H]1C/C=C\C[C@@H](CC(=O)N(CCO)Cc2ccccc2)C(=O)NCCOC1=O)OCC1c2ccccc2-c2ccccc21	·	·	·	24µM*	·	·
Cc1nc(N=Nc2cc(S(=O)(=O)O)ccc2S(=O)(=O)O)c(COP(=O)(O)O)c(C=O)c1O	-30%	88%	3%	16µM*	3%	-3%
Cc1sc2ncn(CC(=O)NCc3ccco3)c(=O)c2c1-c1ccc(F)cc1	-15%	-8%	-11%	-3%	14%	-3%
CCCCCCCC/C=C\CCCCCCCC(N)=O	13%	-12%	-1%	1%	22µM*!	2%
O=C1C=C(O)CC(c2ccco2)C1 (stereo unspecified)	?	64%	-4%	3.2µM*	2%	-10%
COc1ccc(CCNC(=O)CSc2ncc3c(n2)-c2cc(Cl)ccc2N(Cc2ccccc2)S3(=O)=O)cc1OC	·	-12%	14%	·	·	-3%
Cc1ccc(NC(=O)c2c(C)oc3ccc(O)c(CN4CCCCC4)c23)cc1	·	-11%	-2%	·	·	-13%
